Shown are actives, neighbours in structure and some others; about 2.2% of the full set was active somewhere.
CRFBP-R2 agonist: agonists of human CRF-binding protein/CRF-R2 receptor complex | HEK293 CRF-R2/CRF-BP, calcium dye fluorescence (FLIPR); percent of saturating CRF peptide response | activation, % at 13.2 µM | hit rate 0.46% among 350,000 | AID 588473;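 active = activation of at least 50%, plus an integration ratio under a set limit after plate pattern correction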
cardiac RTF act: increases calcium sensitivity of human cardiac regulated thin filaments. AID 493008. activation, % at 7.2 µM. P19429+P45379. hit rate 0.24% among 340,000. IANBD-labeled TnC RTF fluorescence at EC20 calcium; 0% EC20 calcium, 100% full calcium;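 active = activation above the mean over all tested compounds plus 3 SD, cut at about 30% in these data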;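 note: rise in fluorescence read as greater calcium sensitivity of cardiac thin filaments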
Cardiac RTF inh: cardiac RTF calcium desensitization. inhibition, % at 7.15 µM. IANBD-labeled cardiac RTF, Ca2+ fluorescence. hit rate 0.12% among 340,000;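 active = inhibition above the mean inhibition of all tested compounds plus 3 SD, cut at about 17% in these data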;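 note: assay run at fixed EC70 calcium of 1.6 mM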
Myeloid diff MLP: promotes myeloid progenitor differentiation; ER-HoxA9 myeloid progenitors, lysozyme-GFP differentiation, flow cytometry; calls only at 10 µM; hit rate 1% among 360,000; AID 624256;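 active = normalized GFP-positive differentiation at or above the plate's own cutoff, the solvent-only control mean plus 3 SD; inconclusive = no clear call, values can overlap the other calls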;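 note: cells exposed to compound for four days before flow analysis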
CRFBP-R2 block: blocks CRF-induced signaling of the CRF-BP/CRF-R2 complex. HEK293 CRF-R2/CRF-BP, CRF-induced calcium fluorescence. inhibition, % at 11.8 µM. hit rate 0.59% among 350,000;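 active = inhibition of the ligand-induced calcium signal above about 50% at the single tested concentration, limit read from the data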
A number is an active result; - = inactive; ? = inconclusive; . = no result given; + = active, no number.

SMILES | CRFBP-R2 agonist | cardiac RTF act | Cardiac RTF inh | Myeloid diff MLP | CRFBP-R2 block
COc1ccc(C(=O)COC(=O)c2c(-c3ccccc3)noc2C)c(OC)c1 | - | - | - | - | -
Cc1ccc(CCNC(=O)C2CCCN(c3ncnc4c3nc3n4CCCCC3)C2)cc1 (stereo not drawn) | - | - | - | - | -
CC(=O)c1coc2ccc(OCC(=O)O)cc12 | - | - | - | + | -
CCCNC(=O)C[C@H]1C[C@H]2c3cc(NC(=O)Nc4ccc(F)cc4)ccc3O[C@H]2[C@@H](CO)O1 | - | . | . | - | -
Clc1ccc(-c2nc3ccccn3c2CN2CCOCC2)cc1 | - | - | - | + | -
O=C(O)C1OC1(c1ccccc1Cl)c1ccccc1Cl (stereo not drawn) | - | - | - | - | 69
CCNc1ccc2noc3c2c1C(=O)c1ccccc1-3 | 192 | + | - | . | -
Cc1ccc(NC(=O)CCn2cc(C(F)(F)F)ccc2=O)cc1 | - | . | . | - | 122.3
CC(C)(C)c1ccc(-c2noc(CCC(=O)Nc3cccnc3)n2)cc1 | - | - | - | - | -
CCOc1ccc(CCNC(=O)C2CCCN(c3ncnc4c3nc3n4CCCCC3)C2)cc1 (stereo not drawn) | - | - | - | - | 115
CC(C)CN(C(=O)c1ccc2c(c1)OCCO2)c1c(N)n(Cc2ccccc2)c(=O)[nH]c1=O | - | - | - | - | -
Cc1ccc2c(c1)N(C)/C(=C/c1cccc[n+]1C)S2 | - | - | - | ? | -
COc1ccc(-c2nnc3ccc(SC)nn23)cc1 | - | - | - | - | -
O=C1NC(=S)S/C1=C\c1cccc([N+](=O)[O-])c1 | - | - | - | - | 55
CCOC(=O)C1=C(C)N=c2s/c(=C\c3ccc(OC(C)=O)c(OCC)c3)c(=O)n2C1/C=C/c1ccccc1 (stereo not drawn) | - | - | - | - | -
CCOc1ccc(Cn2nnc(-c3ccc(S(C)(=O)=O)cc3)n2)cc1OCC | - | - | - | - | -
O=c1cc2oc3cc(O)c(O)cc3c(-c3ccccc3O)c-2cc1O | - | 51.1 | - | - | -
O=C1Nc2ccccc2N(O)N1c1ccc(Cl)cc1 | - | - | - | - | -
COc1ccc(-c2ccc(/C=N/NC(=O)Cc3nnc(N)s3)o2)cc1Cl | - | . | . | - | 54.6
CCc1ccc(N(CC(=O)N2CCOCC2)S(C)(=O)=O)cc1 | - | - | - | - | -
CC(C)n1nccc1NC(=O)Nc1ccccc1 | - | - | - | - | -
O=C1NC(=Nc2ccccc2Cl)S/C1=C\c1cccc([N+](=O)[O-])c1O | - | - | - | - | 53
O=c1c(/C=N/Nc2ccccc2)c(Sc2nnnn2-c2ccccc2)nc2ccccn12 | 99 | 32 | - | - | -
Cc1ccc(/C(N)=N/OC(=O)c2ccc(Cl)cc2Cl)cc1 | - | - | - | + | -
O=C1CCCCC(=O)N(c2ccccc2)c2ccccc21 | - | - | - | + | -
SMILES | CRFBP-R2 agonist | cardiac RTF act | Cardiac RTF inh | Myeloid diff MLP | CRFBP-R2 block
COc1ccc(-c2sc3ccccc3c2-c2ccc(OCCN3CCCCC3)cc2)cc1 | - | - | - | - | 61.7
COc1cccc(F)c1C(=O)NC(=O)Nc1ccc2nc(C)oc2c1 | - | 45 | - | - | -
Cc1c(NC(=O)COC(=O)c2cc(-c3ccc(-c4ccccc4)cc3)nc3ccccc23)c(=O)n(-c2ccccc2)n1C | - | - | - | + | -
O=C(Nc1ccc(Br)cc1)C1OCCc2ccccc21 (stereo not drawn) | - | - | - | - | -
O=C1NC(=Nc2ccccc2Cl)S/C1=C\c1cccc([N+](=O)[O-])c1 | - | - | - | - | -
O=C(CCC(=O)OCC(=O)c1ccc(C(F)(F)F)cc1)OCC(=O)c1ccc(C(F)(F)F)cc1 | - | . | . | - | -
C=CCn1c(SCC(=O)Nc2cc(C)on2)nc2ccccc21 | - | . | . | - | -
COC(=O)c1c(SCc2ccc(C#N)cc2)nc(=O)[nH]c1C | - | - | - | - | -
CC(C)(C)c1ccc(S(=O)(=O)Nc2cccc(C3OCCCO3)c2)cc1 | - | - | - | - | -
O=C(NCc1ccco1)c1ccccc1 | - | - | - | - | -
Cc1ccc(SCC(=O)Nc2cc([N+](=O)[O-])ccc2O)cc1 | 80 | - | - | - | 92
CC(C)(C)c1ccc(OCCNC(=O)Cc2ccc(F)cc2)cc1 | - | - | - | - | -
CCOC(=O)/C(=C/c1ccc(OC(=O)c2ccncc2)cc1)C(C)=O | - | - | - | - | -
N#CCc1cnc2ccccc2n1 | - | - | - | - | -
CC(=O)C1=C(C)NC(=S)NC1c1cc([N+](=O)[O-])ccc1O (stereo not drawn) | - | - | - | - | 100.2
CN(C)S(=O)(=O)c1ccc2c(c1)C(=O)c1cc(S(=O)(=O)N(C)C)ccc1CC2 | - | - | - | - | -
CC(=O)Nc1ccc(S(=O)(=O)c2ccnc3cc(Cl)ccc23)cc1 | - | . | . | - | -
O=C(COC(=O)c1cc(=O)[nH]c2ccccc12)c1cccs1 | - | - | - | - | -
O=C(COc1cccc2c1CCN(Cc1ccc(Br)cc1)C2=O)NCc1ccco1 | - | - | - | - | 64
O=C(NC1CCCC(C(F)(F)F)C1)c1ccc([N+](=O)[O-])o1 (stereo not drawn) | - | - | - | + | -
O=C1c2[nH]nc(-c3ccccc3O)c2C(c2ccccc2)N1Cc1ccco1 (stereo not drawn) | - | - | - | + | -
CC(C(=O)N(C)C1CCCCC1)N1CCC(C(N)=O)CC1 (stereo not drawn) | - | - | - | - | -
COc1ccc(CNC(=O)CCNC(=O)C2CCN(S(=O)(=O)c3ccc(OC)cc3)CC2)cc1 | - | . | . | - | -
COc1cc(/C=C2/SC(=S)N(Cc3ccccc3)C2=O)cc(Cl)c1O | 171 | 71 | - | + | -
CC(C)CCN1C(=O)c2cccc3c(N)ccc(c23)C1=O | 166 | 658 | - | + | -
SMILES | CRFBP-R2 agonist | cardiac RTF act | Cardiac RTF inh | Myeloid diff MLP | CRFBP-R2 block
O=C(O)CCCCCN1C(=O)/C(=C/c2ccncc2)SC1=S | - | - | - | - | -
Clc1ccc2nncn2n1 | - | - | - | - | 77
O=C(c1coc(=O)c(Br)c1)N1CCC(C(O)(c2ccccc2)c2ccccc2)CC1 | - | - | - | - | -
COc1ccc(S(=O)(=O)Nc2nc3ccccc3nc2NCc2ccc3c(c2)OCO3)cc1 | - | - | - | - | 56.8
CCOC(=O)C1C(=O)C=C(/C=C/c2ccc(N(C)C)cc2)CC1c1ccccc1 (stereo not drawn) | 292.1 | 108.1 | - | + | -
COc1ccc(NC(=O)CCC(=O)Nc2nnc(CC(C)C)s2)cc1Cl | - | - | - | - | -
Cc1ccc(S(=O)(=O)N2CCCCC2)cc1C(=O)NCCc1ccccc1 | - | - | - | - | -
CC(=O)Nc1cccc(-n2nnc(SCC(=O)c3ccccc3)n2)c1 | - | - | - | - | -
O=C1/C(=C\c2cccc([N+](=O)[O-])c2O)SC(=S)N1Cc1ccccc1 | - | - | - | - | 77
